# ChEMBL document CHEMBL1961873, “Compounds: GSK PKIS; Assays: Nanosyn kinase panel” (2012)
# “And” between values parts separate entries of the source, which are not always exact repeats. Identical values can stand only once.
# How the values were obtained:
# [1] = target: Glycogen synthase kinase-3 beta (Homo sapiens) (UniProt P49841); conditions: at 1 µM;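 note: reported values are mean percent inhibition of GSK3B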
# [2] = target: Homeodomain-interacting protein kinase 1 (Homo sapiens) (UniProt Q86Z02); conditions: at 0.1 µM
# [3] = target: Homeodomain-interacting protein kinase 1 (Homo sapiens) (UniProt Q86Z02); conditions: at 1 µM
# [4] = target: T1, Homeodomain-interacting protein kinase 4 (Homo sapiens) (UniProt Q8NE63); conditions: at 0.1 µM
# T1 sequence (whole entry): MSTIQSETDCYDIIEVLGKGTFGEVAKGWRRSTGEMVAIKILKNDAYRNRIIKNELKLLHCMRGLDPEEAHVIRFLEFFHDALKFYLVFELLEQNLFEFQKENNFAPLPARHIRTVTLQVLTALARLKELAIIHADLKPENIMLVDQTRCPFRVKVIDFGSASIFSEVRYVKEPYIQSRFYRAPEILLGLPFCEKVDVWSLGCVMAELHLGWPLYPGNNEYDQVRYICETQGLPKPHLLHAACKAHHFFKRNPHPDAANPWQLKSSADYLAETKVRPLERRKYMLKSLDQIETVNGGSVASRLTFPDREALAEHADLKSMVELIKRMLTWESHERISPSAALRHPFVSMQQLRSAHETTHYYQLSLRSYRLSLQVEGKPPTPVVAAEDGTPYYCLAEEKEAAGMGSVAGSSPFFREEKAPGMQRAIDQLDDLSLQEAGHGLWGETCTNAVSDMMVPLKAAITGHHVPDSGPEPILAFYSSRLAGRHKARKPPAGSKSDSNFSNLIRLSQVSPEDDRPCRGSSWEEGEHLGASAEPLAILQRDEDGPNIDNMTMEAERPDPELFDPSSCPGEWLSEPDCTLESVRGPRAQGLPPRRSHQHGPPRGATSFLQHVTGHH
# [5] = target: T1, Homeodomain-interacting protein kinase 4 (Homo sapiens); conditions: at 1 µM
# [6] = target: Mitogen-activated protein kinase 9 (Homo sapiens) (UniProt P45984); conditions: at 0.1 µM
# [7] = target: Mitogen-activated protein kinase 9 (Homo sapiens) (UniProt P45984); conditions: at 1 µM
# [8] = target: Mitogen-activated protein kinase 1 (Homo sapiens) (UniProt P28482); conditions: at 0.1 µM
# [9] = target: Mitogen-activated protein kinase 1 (Homo sapiens) (UniProt P28482); conditions: at 1 µM
# [10] = target: Mitogen-activated protein kinase 3 (Homo sapiens) (UniProt P27361); conditions: at 0.1 µM
# [11] = target: Mitogen-activated protein kinase 3 (Homo sapiens) (UniProt P27361); conditions: at 1 µM
# [12] = target: SRSF protein kinase 3 (Homo sapiens) (UniProt Q9UPE1); conditions: at 0.1 µM
# [13] = target: SRSF protein kinase 3 (Homo sapiens) (UniProt Q9UPE1); conditions: at 1 µM
# [14] = target: Mitogen-activated protein kinase 14 (Homo sapiens) (UniProt Q16539); conditions: at 0.1 µM
# [15] = target: Mitogen-activated protein kinase 14 (Homo sapiens) (UniProt Q16539); conditions: at 1 µM
# [16] = target: Mitogen-activated protein kinase 11 (Homo sapiens) (UniProt Q15759); conditions: at 0.1 µM
# [17] = target: Mitogen-activated protein kinase 11 (Homo sapiens) (UniProt Q15759); conditions: at 1 µM
# [18] = target: T2, Mitogen-activated protein kinase 13 (Homo sapiens) (UniProt O15264); conditions: at 0.1 µM
# T2 sequence (whole entry): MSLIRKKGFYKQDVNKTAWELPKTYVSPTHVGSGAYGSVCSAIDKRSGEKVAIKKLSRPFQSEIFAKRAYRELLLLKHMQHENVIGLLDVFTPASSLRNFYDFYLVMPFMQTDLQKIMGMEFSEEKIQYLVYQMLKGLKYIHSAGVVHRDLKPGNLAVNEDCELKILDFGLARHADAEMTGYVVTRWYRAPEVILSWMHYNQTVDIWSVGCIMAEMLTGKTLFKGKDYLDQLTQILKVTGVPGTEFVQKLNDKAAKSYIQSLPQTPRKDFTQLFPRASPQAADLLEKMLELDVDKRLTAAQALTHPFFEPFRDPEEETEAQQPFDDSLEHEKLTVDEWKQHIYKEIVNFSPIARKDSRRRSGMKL
# [19] = target: T2, Mitogen-activated protein kinase 13 (Homo sapiens); conditions: at 1 µM
# [20] = target: T3, Mitogen-activated protein kinase 12 (Homo sapiens) (UniProt P53778); conditions: at 0.1 µM
# T3 sequence (whole entry): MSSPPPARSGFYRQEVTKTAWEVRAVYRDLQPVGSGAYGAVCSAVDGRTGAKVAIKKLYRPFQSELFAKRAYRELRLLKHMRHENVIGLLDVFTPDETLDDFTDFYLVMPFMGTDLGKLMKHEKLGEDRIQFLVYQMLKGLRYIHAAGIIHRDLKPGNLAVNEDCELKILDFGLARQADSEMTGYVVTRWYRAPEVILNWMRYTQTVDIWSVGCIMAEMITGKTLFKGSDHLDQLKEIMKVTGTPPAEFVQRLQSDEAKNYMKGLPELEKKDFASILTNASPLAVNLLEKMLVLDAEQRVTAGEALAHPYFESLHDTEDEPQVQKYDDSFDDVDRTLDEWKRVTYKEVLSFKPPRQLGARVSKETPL
# Sequence of Mitogen-activated protein kinase 3 (Homo sapiens) (P27361 whole entry): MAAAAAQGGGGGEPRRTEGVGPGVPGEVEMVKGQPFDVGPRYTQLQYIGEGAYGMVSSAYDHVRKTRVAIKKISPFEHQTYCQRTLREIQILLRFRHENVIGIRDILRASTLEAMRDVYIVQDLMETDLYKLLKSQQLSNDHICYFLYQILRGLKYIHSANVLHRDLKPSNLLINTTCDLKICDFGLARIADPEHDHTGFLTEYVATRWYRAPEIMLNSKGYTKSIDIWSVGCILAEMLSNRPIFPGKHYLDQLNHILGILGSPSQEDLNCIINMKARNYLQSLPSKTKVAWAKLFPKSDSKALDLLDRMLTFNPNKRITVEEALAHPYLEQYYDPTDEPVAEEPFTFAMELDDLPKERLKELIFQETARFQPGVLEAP
# Sequence of Homeodomain-interacting protein kinase 1 (Homo sapiens) (Q86Z02 whole entry, looked up): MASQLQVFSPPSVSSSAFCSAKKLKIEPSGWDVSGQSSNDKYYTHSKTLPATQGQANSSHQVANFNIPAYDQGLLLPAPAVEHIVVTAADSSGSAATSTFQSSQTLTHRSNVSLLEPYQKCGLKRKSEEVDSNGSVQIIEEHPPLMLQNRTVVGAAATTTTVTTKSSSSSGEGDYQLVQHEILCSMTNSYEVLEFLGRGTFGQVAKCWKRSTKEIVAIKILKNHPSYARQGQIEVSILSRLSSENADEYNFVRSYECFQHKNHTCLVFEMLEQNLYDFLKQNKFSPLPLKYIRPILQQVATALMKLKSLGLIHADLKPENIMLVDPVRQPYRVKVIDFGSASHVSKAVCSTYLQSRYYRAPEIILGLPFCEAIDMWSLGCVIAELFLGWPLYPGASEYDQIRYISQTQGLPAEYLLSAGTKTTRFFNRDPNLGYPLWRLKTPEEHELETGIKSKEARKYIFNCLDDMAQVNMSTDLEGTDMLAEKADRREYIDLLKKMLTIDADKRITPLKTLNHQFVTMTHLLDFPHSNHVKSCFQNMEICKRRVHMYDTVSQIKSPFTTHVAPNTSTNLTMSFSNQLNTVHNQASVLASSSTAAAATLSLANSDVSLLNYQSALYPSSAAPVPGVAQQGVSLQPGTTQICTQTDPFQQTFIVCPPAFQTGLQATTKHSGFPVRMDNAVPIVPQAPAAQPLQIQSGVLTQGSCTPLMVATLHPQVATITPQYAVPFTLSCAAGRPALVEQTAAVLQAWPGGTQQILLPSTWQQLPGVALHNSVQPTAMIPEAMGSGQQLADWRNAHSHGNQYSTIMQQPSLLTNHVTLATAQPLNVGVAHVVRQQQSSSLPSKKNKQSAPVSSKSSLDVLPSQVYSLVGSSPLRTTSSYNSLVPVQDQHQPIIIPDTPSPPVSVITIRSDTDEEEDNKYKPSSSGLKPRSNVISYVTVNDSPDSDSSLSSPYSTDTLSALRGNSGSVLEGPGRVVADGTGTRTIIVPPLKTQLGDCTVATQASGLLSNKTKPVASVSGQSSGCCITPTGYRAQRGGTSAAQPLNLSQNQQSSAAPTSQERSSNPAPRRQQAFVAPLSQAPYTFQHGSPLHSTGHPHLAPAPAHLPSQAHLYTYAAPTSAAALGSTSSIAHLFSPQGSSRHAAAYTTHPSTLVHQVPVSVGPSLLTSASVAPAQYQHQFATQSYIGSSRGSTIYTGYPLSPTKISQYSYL
# Sequence of Glycogen synthase kinase-3 beta (Homo sapiens) (P49841 whole entry, looked up): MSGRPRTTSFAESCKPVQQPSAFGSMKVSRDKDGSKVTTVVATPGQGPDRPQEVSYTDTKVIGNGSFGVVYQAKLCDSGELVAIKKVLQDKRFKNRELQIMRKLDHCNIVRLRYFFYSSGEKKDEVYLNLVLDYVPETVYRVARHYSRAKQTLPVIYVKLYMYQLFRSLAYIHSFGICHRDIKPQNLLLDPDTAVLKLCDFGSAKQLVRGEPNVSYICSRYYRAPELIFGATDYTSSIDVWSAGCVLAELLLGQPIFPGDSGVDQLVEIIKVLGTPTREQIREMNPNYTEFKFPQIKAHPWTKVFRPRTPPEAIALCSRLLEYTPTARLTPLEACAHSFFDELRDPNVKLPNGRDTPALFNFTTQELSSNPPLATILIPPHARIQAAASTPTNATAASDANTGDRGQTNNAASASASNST
# Sequence of Mitogen-activated protein kinase 14 (Homo sapiens) (Q16539 whole entry): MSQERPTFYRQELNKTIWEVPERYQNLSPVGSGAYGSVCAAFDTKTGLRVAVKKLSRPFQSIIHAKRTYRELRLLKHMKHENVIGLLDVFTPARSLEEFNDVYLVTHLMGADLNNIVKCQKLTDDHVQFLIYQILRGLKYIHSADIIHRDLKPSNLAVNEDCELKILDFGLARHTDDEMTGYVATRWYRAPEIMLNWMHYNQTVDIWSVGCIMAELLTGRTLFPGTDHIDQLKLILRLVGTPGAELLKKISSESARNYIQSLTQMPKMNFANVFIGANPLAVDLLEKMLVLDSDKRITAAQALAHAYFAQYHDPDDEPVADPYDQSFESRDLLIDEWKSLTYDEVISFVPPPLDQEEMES
# Sequence of SRSF protein kinase 3 (Homo sapiens) (Q9UPE1 whole entry): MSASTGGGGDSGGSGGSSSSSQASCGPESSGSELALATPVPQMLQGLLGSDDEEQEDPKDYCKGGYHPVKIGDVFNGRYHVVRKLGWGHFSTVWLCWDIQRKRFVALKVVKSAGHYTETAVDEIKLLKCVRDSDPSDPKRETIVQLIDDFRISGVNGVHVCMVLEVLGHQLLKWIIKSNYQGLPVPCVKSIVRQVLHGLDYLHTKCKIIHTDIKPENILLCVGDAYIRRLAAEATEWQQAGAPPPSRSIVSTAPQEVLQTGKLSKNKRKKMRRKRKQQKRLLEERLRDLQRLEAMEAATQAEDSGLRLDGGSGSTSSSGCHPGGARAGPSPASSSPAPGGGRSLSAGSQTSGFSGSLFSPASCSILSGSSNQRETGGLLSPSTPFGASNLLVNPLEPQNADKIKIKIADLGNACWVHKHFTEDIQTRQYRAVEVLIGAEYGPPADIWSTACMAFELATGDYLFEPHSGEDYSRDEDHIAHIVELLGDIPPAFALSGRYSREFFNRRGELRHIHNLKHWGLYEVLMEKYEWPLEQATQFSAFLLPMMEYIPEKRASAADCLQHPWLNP
# Sequence of Mitogen-activated protein kinase 1 (Homo sapiens) (P28482 whole entry): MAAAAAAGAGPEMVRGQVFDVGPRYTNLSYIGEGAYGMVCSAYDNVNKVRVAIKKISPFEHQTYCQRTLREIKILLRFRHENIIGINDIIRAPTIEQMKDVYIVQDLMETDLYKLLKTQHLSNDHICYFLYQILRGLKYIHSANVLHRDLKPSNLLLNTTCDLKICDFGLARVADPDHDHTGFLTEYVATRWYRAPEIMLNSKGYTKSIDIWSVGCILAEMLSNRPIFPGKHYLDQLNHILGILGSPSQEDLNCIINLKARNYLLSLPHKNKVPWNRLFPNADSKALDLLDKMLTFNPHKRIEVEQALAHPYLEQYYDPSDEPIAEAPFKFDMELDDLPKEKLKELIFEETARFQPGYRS
# Sequence of Mitogen-activated protein kinase 11 (Homo sapiens) (Q15759 whole entry): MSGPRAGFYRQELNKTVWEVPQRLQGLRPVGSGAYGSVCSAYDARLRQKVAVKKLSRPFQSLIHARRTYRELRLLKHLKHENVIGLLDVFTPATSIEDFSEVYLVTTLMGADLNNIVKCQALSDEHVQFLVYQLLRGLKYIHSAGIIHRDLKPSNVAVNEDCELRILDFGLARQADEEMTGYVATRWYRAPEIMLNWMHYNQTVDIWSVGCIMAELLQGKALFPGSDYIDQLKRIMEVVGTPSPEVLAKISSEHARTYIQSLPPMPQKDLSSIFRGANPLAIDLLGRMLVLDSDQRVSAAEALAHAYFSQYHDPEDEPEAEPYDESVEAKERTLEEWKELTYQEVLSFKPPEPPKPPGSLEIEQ
# Sequence of Mitogen-activated protein kinase 9 (Homo sapiens) (P45984 whole entry, looked up): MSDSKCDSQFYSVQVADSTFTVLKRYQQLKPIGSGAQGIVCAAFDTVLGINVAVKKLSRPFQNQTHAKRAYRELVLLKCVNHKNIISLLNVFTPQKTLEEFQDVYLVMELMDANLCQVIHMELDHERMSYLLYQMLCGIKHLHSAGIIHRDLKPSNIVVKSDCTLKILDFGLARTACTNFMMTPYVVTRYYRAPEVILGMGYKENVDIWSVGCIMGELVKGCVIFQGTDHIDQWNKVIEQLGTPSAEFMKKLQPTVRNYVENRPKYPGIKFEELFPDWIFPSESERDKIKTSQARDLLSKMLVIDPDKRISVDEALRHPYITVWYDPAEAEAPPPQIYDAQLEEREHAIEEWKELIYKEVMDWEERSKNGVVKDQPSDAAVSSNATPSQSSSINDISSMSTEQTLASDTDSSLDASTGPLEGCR
Compound,inhibition [1],inhibition [2],inhibition [3],inhibition [4],inhibition [5],inhibition [6],inhibition [7],inhibition [8],inhibition [9],inhibition [10],inhibition [11],inhibition [12],inhibition [13],inhibition [14],inhibition [15],inhibition [16],inhibition [17],inhibition [18],inhibition [19],inhibition [20]
c1cnn2ncc(-c3ccnc(NCCCN4CCOCC4)n3)c2c1,13%,-1.15%,6.02%,-0.89%,3.35%,3.34%,5.01%,2.95%,4.35%,2.48%,0.61%,-0.52%,-0.57%,1.91%,8.35%,2.39%,4.06%,-1.15%,4.03%,-0.08%
COc1cccc(Nc2nccc(-c3cnn4ncccc34)n2)c1,79%,88.9%,92.6%,56.4%,87.3%,9.47%,46.2%,2.75%,26.5%,1.68%,13.1%,-0.05%,0.66%,5.7%,9.35%,4.7%,7.72%,5%,15.2%,1.36%
COc1cc(N2CCN(C(C)C)CC2)ccc1Nc1nc(Nc2cccc3ncccc23)c2cc[nH]c2n1,5.17%,-1.1%,3.6%,1.11%,6.13%,0.17%,5.14%,-2.97%,-0.36%,-2.04%,0.21%,-0.27%,1.83%,1.44%,2.03%,-0.29%,0.54%,-1.75%,-2.15%,-0.18%
CCS(=O)(=O)c1ccc(OC)c(Nc2ncc(-c3cccc(F)c3)o2)c1,4.08%,1.26%,23.8%,4.37%,30%,7.66%,7.11%,6.33%,7.09%,4.68%,5.09%,-2.3%,0.15%,13.4%,14.9%,4.8%,7.52%,5.58%,5.36%,3.31%
FC(F)(F)CNc1nccc(-c2cnn3ncccc23)n1,6.02%,0.25%,10.2%,-0.95%,3.01%,2.29%,4.42%,3.24%,5.24%,1.95%,2.69%,-4.16%,-0.66%,6.27%,5.78%,3.94%,6.08%,2.13%,2.49%,1.83%
c1ccc(-c2n[nH]cc2-c2ccnc(-c3ccc(OCCn4ccnc4)cc3)c2)nc1,4.83%,-0.98%,-1.32%,-0.24%,2.03%,2.7%,8.69%,1.6%,1.52%,0.3%,1.75%,-3.24%,-1.72%,9.4%,36.8%,1.39%,9.38%,0.51%,0.99%,1.96%
CC1=C(C(=O)Nc2ccc3[nH]ncc3c2)C(c2ccc(F)cc2)N=C(c2ccc(C(F)(F)F)nc2)N1 (stereo not given),4.71%,0.16%,2.28%,0.68%,1.53%,1.61%,4.98%,-1.73%,3.17%,1.81%,-0.07%,0.36%,0.93%,6.91%,7.75%,0.24%,2.12%,2.38%,2.31%,0.91%
CC1(C)CC(n2cnc(-c3ccc(F)cc3)c2-c2ccnc(N)n2)CC(C)(C)N1,6.07%,-1.4%,-0.7%,-0.06%,1.62%,-1.22%,4.24%,-0.07%,-0.08%,0.44%,1.92%,-0.06%,-1.33%,64.5%,77.6%,13.6%,55.7%,1.83%,1.42%,0.38%
CN1CCC(n2cnc(-c3ccc(F)cc3)c2-c2ccnc(NCCO)n2)CC1,7.21%,3.91%,7.67%,2.19%,4.16%,8.58%,37.3%,2.94%,6.12%,3.9%,6.51%,-0.9%,1.7%,66.3%,86.3%,12.9%,52.5%,2.89%,4.31%,3.94%
O=C(O[C@H]1CN[C@H](C#Cc2cc3ncnc(Nc4ccc(OCc5cccc(F)c5)c(Cl)c4)c3s2)C1)N1CCOCC1,4.2%,1.86%,0.81%,2.71%,4.99%,3.19%,7.19%,7.72%,5.38%,4.82%,5.48%,-1.6%,-1.95%,3.55%,7.34%,5.95%,5.11%,1.84%,6.02%,3.76%
CCn1c(-c2nonc2N)nc2cncc(C(=O)NCCNC)c21,42.3%,0.25%,10.2%,-0.44%,3.11%,4.59%,4.73%,6.91%,6.64%,6.22%,5.7%,-3.21%,-0.69%,7.83%,6.55%,4.08%,3.55%,5.75%,5.07%,3.86%
Nc1nonc1-c1nc2cnccc2n1C1CC1,68.1% and 62.1%,0.55% and 0.39%,17.3% and 12.3%,3.8% and -0.76%,11.1% and 7.82%,3.59% and 0.44%,6.52% and 2.72%,3.14% and 2.36%,7.51% and 3.94%,4.9% and 2.96%,4.99% and 3.59%,-0.3% and -0.76%,-1.03% and 0.65%,9.91% and 3.52%,9.15% and 7.62%,3.95% and 1.62%,6.89% and 0.76%,3.43% and 4.51%,6.86% and 5.08%,3.64% and 2.61%
N#Cc1ccc2c(-c3ccnc(NC4CC4)n3)c(-c3ccc(F)cc3)nn2c1,45.1%,-2.11%,0.75%,-0.93%,-1.01%,17.2%,71.1%,1.33%,4.26%,0.07%,1.27%,-2.45%,-1.38%,75.4%,84.2%,44.5%,74.8%,1.17%,0.18%,1%
